Measured values taken from PMC7862700, “An all-to-all approach to the identification of sequence-specific readers for epigenetic DNA modifications on cytosine”.

Experiments:
Experiment in all cases: DAPPL (digital affinity profiling via proximity ligation, sequencing); 10 mM Tris-HCl pH 7.5, 50 mM NaCl, 1 mM DTT, 4% glycerol, room temperature, 30 min; GST-TFs on glutathione beads, 16-mer random dsDNA library, 0.1% formaldehyde crosslink after washing; high values mean tight binding
Conditions in all cases: protein: recombinant; tags: N-terminal GST; dsDNA, one strand shown
FLI1 = target: T1, FLI1 (Homo sapiens, UniProt Q01543 1-452)
T1 sequence: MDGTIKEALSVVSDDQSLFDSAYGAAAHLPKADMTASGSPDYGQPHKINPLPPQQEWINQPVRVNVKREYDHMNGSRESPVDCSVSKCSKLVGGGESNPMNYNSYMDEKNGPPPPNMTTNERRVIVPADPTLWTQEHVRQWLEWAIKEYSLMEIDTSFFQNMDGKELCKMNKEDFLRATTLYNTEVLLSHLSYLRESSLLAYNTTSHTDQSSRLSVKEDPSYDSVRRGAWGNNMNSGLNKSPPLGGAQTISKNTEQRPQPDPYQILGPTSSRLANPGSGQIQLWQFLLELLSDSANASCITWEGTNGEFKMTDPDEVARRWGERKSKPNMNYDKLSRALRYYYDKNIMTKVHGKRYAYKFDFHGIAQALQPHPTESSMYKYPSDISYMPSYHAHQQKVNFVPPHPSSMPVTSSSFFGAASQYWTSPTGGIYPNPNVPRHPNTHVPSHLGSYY
Procedure, shortened: (§1)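 Human transcription factors were made in yeast as GST fusions, captured on glutathione beads and barcoded with DNA. With a tag-only sample included, the pool was incubated with 200 nmole of a random double-stranded 16-mer DNA library in Tris/NaCl/DTT/glycerol buffer at room temperature for 30 min, then crosslinked with 0.1% formaldehyde after washing, ligated by proximity, amplified and sequenced. For binding signal, each hexamer's read frequency for a factor is divided by its frequency for the tag-only sample.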

ELK1 = target: T2, ELK1 (Homo sapiens, UniProt P19419 1-428)
T2 sequence: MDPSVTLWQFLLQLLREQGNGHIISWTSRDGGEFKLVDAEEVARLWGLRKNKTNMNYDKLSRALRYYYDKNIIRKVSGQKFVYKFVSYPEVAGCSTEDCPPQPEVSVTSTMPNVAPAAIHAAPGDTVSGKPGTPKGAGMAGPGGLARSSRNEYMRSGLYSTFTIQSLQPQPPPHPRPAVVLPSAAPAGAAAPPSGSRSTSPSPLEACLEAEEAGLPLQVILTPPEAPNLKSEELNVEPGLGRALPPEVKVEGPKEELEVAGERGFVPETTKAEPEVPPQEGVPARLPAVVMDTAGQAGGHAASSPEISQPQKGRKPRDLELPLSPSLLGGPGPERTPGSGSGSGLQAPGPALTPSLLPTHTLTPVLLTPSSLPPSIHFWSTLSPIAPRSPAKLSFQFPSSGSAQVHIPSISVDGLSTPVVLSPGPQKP
Procedure, shortened: as §1

GABPA = target: T3, GABPA (Homo sapiens, UniProt Q06546 1-454)
T3 sequence: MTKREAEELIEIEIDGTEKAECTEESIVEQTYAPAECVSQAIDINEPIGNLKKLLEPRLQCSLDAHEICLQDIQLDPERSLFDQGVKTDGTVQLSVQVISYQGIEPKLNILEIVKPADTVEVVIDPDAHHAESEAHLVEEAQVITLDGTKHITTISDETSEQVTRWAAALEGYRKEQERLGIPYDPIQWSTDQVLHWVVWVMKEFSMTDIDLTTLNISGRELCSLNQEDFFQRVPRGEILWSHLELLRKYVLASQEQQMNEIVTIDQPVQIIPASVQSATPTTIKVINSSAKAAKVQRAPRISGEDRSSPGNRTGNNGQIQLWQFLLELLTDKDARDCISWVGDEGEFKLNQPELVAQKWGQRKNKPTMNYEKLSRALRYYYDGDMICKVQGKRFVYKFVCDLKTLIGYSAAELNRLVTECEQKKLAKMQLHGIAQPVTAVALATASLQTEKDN
Procedure, shortened: as §1

SPIB = SPIB (Homo sapiens, UniProt Q01892 1-262)
Procedure, shortened: as §1

ELK3 = target: T4, ELK3 (Homo sapiens, UniProt P41970 1-407)
T4 sequence: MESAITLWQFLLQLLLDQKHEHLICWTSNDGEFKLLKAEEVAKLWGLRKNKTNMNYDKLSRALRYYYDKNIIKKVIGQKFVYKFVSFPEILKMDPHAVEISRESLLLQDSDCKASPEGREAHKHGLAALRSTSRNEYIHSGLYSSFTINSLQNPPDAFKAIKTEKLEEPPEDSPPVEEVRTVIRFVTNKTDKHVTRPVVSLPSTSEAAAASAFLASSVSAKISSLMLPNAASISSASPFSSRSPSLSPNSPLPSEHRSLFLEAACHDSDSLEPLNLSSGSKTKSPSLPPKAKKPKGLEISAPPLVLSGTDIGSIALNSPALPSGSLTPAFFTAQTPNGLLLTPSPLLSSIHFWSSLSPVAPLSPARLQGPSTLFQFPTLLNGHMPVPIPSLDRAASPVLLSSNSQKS
Procedure, shortened: as §1

ELK4 = target: T5, ELK4 (Homo sapiens, UniProt P28324-2 1-405)
T5 sequence: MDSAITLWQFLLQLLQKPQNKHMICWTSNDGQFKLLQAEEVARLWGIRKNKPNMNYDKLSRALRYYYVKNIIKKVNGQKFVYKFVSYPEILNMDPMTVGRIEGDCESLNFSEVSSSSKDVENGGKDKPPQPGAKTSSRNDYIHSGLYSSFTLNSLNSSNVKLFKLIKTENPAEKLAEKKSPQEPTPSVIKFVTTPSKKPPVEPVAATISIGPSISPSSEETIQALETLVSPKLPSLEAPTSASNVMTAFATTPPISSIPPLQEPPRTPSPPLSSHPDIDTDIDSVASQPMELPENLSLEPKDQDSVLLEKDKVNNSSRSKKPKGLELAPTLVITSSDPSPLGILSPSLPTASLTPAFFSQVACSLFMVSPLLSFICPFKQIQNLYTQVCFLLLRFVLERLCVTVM
Procedure, shortened: as §1

ETV2 = target: T6, ETV2 (Homo sapiens, UniProt O00321 1-342)
T6 sequence: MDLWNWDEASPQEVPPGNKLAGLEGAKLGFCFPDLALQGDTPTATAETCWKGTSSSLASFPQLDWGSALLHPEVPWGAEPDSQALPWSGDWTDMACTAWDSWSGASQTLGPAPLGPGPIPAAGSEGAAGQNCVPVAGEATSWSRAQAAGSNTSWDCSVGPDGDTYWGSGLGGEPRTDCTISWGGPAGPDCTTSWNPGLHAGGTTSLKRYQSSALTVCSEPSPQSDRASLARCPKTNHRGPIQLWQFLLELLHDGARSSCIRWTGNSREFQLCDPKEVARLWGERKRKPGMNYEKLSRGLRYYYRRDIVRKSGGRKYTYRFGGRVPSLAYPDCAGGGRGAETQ
Procedure, shortened: as §1

ETV1 = ETV1 (Homo sapiens, UniProt P50549 1-477)
Procedure, shortened: as §1

ERF = target: T7, ERF (Homo sapiens, UniProt P50548 1-548)
T7 sequence: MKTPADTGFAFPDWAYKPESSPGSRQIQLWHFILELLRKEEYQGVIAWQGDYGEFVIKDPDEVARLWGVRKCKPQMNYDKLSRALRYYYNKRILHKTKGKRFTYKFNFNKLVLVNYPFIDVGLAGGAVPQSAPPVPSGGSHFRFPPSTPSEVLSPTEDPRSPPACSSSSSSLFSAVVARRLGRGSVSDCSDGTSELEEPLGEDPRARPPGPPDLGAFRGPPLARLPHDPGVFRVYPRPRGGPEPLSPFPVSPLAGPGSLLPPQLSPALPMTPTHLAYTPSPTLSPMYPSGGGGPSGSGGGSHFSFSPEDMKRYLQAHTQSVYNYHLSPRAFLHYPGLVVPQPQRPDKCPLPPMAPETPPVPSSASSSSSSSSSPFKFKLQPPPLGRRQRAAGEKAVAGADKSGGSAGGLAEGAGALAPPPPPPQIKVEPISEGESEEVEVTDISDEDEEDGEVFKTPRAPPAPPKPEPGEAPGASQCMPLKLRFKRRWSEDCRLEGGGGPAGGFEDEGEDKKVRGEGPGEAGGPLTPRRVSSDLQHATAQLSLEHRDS
Procedure, shortened: as §1

ETV6 = ETV6 (Homo sapiens, UniProt P41212 1-452)
Procedure, shortened: as §1

Chain of SPIB (Q01892 whole entry): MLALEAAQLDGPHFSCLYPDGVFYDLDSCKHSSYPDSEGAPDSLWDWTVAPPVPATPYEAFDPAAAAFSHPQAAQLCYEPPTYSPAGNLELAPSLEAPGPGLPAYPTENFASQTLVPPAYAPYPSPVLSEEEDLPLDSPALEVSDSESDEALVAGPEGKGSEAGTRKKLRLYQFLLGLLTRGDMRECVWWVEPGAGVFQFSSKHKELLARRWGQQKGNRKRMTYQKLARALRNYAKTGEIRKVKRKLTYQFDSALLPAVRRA
Chain of ETV1 (P50549 whole entry): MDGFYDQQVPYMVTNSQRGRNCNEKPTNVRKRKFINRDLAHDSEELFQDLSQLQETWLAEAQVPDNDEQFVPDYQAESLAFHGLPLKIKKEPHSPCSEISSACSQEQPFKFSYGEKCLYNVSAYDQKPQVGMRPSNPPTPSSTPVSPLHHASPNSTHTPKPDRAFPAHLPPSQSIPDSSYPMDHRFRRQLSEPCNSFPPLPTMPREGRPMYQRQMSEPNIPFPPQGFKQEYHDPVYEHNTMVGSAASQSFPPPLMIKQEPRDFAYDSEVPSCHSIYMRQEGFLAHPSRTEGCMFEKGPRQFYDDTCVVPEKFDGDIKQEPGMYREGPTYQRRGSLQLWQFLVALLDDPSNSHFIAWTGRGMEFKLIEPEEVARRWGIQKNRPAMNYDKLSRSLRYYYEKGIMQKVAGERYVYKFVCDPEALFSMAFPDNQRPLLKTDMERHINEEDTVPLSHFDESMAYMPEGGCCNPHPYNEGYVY
Chain of ETV6 (P41212 whole entry): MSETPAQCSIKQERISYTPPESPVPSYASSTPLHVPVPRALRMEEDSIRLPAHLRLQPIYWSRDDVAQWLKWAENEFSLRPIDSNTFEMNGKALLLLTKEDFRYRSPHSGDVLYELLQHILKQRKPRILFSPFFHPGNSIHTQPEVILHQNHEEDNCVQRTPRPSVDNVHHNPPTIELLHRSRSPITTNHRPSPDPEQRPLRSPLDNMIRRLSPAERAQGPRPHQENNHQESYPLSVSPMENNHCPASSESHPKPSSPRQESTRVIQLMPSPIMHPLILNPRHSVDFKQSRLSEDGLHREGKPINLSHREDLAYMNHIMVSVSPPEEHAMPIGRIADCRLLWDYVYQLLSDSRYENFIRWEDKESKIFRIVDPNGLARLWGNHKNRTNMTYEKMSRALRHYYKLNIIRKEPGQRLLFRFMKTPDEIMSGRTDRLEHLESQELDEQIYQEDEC

Sequence	binding signal (FLI1)	binding signal (ELK1)	binding signal (GABPA)	binding signal (SPIB)	binding signal (ELK3)	binding signal (ELK4)	binding signal (ETV2)	binding signal (ETV1)	binding signal (ERF)	binding signal (ETV6)
GGTCTG	1.03 fold enrichment (6-mer frequency, TF over GST control)	1.11 fold enrichment (6-mer frequency, TF over GST control)	1.02 fold enrichment (6-mer frequency, TF over GST control)	1 fold enrichment (6-mer frequency, TF over GST control)	1.03 fold enrichment (6-mer frequency, TF over GST control)	1.07 fold enrichment (6-mer frequency, TF over GST control)	1.07 fold enrichment (6-mer frequency, TF over GST control)	1.07 fold enrichment (6-mer frequency, TF over GST control)	1.09 fold enrichment (6-mer frequency, TF over GST control)	1.02 fold enrichment (6-mer frequency, TF over GST control)
TGTTGG	1.01 fold enrichment (6-mer frequency, TF over GST control)									
GACTCA	1.06 fold enrichment (6-mer frequency, TF over GST control)		1.02 fold enrichment (6-mer frequency, TF over GST control)	1.09 fold enrichment (6-mer frequency, TF over GST control)	1.04 fold enrichment (6-mer frequency, TF over GST control)					
